Values joined by “and” are separate entries in the source; they are usually repeats but may differ in a detail not shown here. Identical values can stand only once. Active and inactive are the calls of the source.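 Rule for the calls, unless noted: active = thallium flux through the channel raised or lowered by more than 3 SD from vehicle-only wells, actives on both sides; inactive = the rest.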

Test [1] is described as follows: liver-stage malaria parasite growth inhibition, primary screen, cell-based, HepG2, luciferase luminescence, HepG2 viability (AID 624349; in the data active = parasite load remaining mostly below about 12%, no sharp cut-off; inactive = mostly above about 10%;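 note: 100% = mean of DMSO negative control wells on the same plate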). The note with it: P. berghei liver stage in HepG2, luciferase luminescence, concentration not given here; parasite load remaining: stronger effect = lower value; viability: measured here: HepG2 viability without parasites.
Test [2] is described as follows: Cy5 fluorescence interference with SSB-bound oligo, artefact control for HCV NS3 helicase inhibitor project, biochemical, NIH Clinical Collection, E. coli SSB (AID 743268; call rule not given here).
In test [3] the test system is Hepatitis C virus NS3 helicase. Description: HCV NS3 helicase inhibitors, primary screen, biochemical, fluorescence polarization, NIH Clinical Collection (AID 743270; call rule not given here). The conditions noted are these: NS3 helicase binding to Cy5-dT15 DNA, stronger effect = higher value, concentration not given here.
The target of test [4] is Single-stranded DNA-binding protein (Escherichia coli (strain K12)) (UniProt P0AGE0). The test can be described thus: E. coli SSB displacement from DNA, counter-screen for HCV NS3 helicase inhibitor project, biochemical, fluorescence polarization, NIH Clinical Collection (AID 743271; in the data active = inhibition above about 28%). The conditions noted are these: stronger effect = higher value, concentration not given here.
Test [5] in a line: fluorescence interference in NS3h assay format, artefact control for HCV NS3 helicase inhibitor project, biochemical, NIH Clinical Collection (AID 743272; call rule not given here;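 note: HCV NS3 helicase with a Cy5 labelled single stranded DNA probe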). The note with it: fluorescence interference counterscreen, stronger effect = lower value.
Test [6] can be described thus: modulation of C. elegans fzo-1 (AID 1259413; call rule not given here;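 note: fzo-1 mutant C. elegans worms in liquid wells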). The conditions noted are these: C. elegans fzo-1 modulator screen, mean read-out; stronger effect = higher value.
Test [7] in a line: sensitizers of A549 cells to miR-34 induction, primary screen, imaging, A549 dox-inducible miR-34, nuclei and caspase counts (AID 1347080;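 active = compounds whose cell count with miR-34 switched on is under 0.7 times the count with it off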). The conditions noted are these: A549 miR-34 inducible, Hoechst nuclei count, 48 h.
A short description of test [8]: survival rescue of mitochondrial mutant cells in low glucose, primary screen, MELAS cybrids, Rieske KO mouse fibroblasts, CellTiter-Glo (AID 1508586;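 active = mean z-score across replicates of 1.96 or higher in either the MELAS or the Rieske mutant cell line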;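 note: z relative to plate mean and SD of compound and empty wells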).
A short description of test [9]: viability rescue of complex I mutant cybrids, primary screen, cell-based, galactose medium, ATP luminescence (AID 1645843;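 active = z-score of at least 1.8 in each of two replicates, scored against plate mean and spread of sample wells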;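 note: positive z means more ATP and so rescue of galactose-driven cybrid death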). The note with it: complex I mutant cybrid cells, 72 h, stronger effect = higher value.
Test [10] concerns F380Y. Description: modulators of BK channel variants, profiling panel, selectivity assay, cell-based, U2OS BacMam, thallium flux, beta subunits (AID 1259406).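 Note: initial slope of Thallos dye fluorescence rise after thallium is added; log ratio against the mean of 0.3% DMSO vehicle wells on the same plate.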 The note with it: at 30 µM.
Test [11] deals with F380Y/beta1. The description is as above. The conditions noted are these: at 30 µM.
Test [12] deals with F380Y/beta2Delta. The description is as above. The conditions noted are these: at 30 µM.
Test [13] relates to F380Y/beta4. Described as above. The conditions noted are these: at 30 µM.
In test [14] the target is Calcium-activated potassium channel subunit alpha-1 (Homo sapiens) + Leucine-rich repeat-containing protein 26 (Homo sapiens) (UniProt Q12791+Q2I0M4). The description is as above. The conditions noted are these: F380Y/Slo1WT/gamma1, at 30 µM.
Test [15] relates to R275C. The test is described as above. The note with it: at 30 µM.
The subject of test [16] is R275C/beta1. The test is described as above. The note with it: at 30 µM.
For test [17], the system named is R275C/beta2Delta. The test is described as above. The note with it: at 30 µM.
In test [18] the test system is R275C/beta4. The description is as above. The note with it: at 30 µM.
The subject of test [19] is R275C/Slo1WT/beta2. The description is as above. The note with it: at 30 µM.
[20] abbreviates: MELAS cybrid survival, CellTiter-Glo 48 h, stronger effect = higher value.
[21] abbreviates: Rieske KO mouse fibroblast survival, CellTiter-Glo 72 h.

Sequence of Calcium-activated potassium channel subunit alpha-1 (Homo sapiens) + Leucine-rich repeat-containing protein 26 (Homo sapiens) (Q2I0M4 whole entry, looked up, one chain of several): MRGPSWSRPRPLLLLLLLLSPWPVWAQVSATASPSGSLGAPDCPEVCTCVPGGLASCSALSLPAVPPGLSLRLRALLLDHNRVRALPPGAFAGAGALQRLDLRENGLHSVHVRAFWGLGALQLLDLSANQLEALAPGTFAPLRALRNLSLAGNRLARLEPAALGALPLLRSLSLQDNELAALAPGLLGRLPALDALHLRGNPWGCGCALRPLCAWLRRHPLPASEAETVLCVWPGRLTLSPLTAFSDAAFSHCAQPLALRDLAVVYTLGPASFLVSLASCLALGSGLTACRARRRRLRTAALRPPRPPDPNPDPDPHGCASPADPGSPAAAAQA

For `COc1ccc(C[C@H](C)NC[C@@H](O)c2ccc(O)c(NC=O)c2)cc1`, the parasite load remaining in test [1] is 66.9% (inactive). The compound further gave a viability in [1] of 77.1%. Moreover, the fluorescence ratio was 1.02 (inactive) in [2] and 0.98 (inactive) in test [5]. Further, the inhibition in test [3] is -9.9% (inactive); in test [4] it was -0.1% (inactive). Besides, in [6], the mean signal is 235 (inactive). Besides, the fold change in [7] (stronger effect = lower value, cell number ratio, induced over uninduced) is 0.975 (inactive); in test [7] (measured here: relative caspase fold change +Dox/-Dox) it was 0.716. Moreover, the cell count amounted to 8230 in test [7] (measured here: total cells with miR-34 induction, stronger effect = lower value) and 8440 in test [7] (measured here: total cells without miR-34 induction). Besides, the z-score in test [8] (setting [20]) is -0.844 (inactive); in test [8] (setting [21]), -0.643; in test [9], -0.475 (inactive). Moreover, the log fold change Tl+ flux in [10] is -0.0497 (inactive); in [11], -4.2e-05 (inactive); in test [12], 0.0145 (inactive); in test [13], -0.0214 (inactive); in test [14], 0.0199 (inactive); in test [15], 0.00389 (inactive). Further, the log fold change Tl+ flux was 0.0191 (inactive) in [16], -0.0506 (inactive) in [17], 0.0483 (inactive) in test [18] and 0.0259 (inactive) in test [19].
With `Cc1cnc(C(=O)NCCc2ccc(S(=O)(=O)NC(=O)NC3CCCCC3)cc2)cn1`, the fluorescence ratio was 1.05 (inactive) in [2] and 0.98 (inactive) in test [5]. The values for the inhibition in test [3] and in test [4] were -5% (inactive) and -2% (inactive), respectively. Moreover, the mean signal in [6] is 228 (inactive). Also, the z-score in [8] (setting [20]) was 0.0771 (inactive) and 0.00808 (inactive) and -0.837 (inactive); in [8] (setting [21]) it was 0.368 and 0.143 and -0.894; in [9] it was 1.17 (inactive) and 0.66 (inactive) and 1.06 (inactive). Besides, the log fold change Tl+ flux in test [10] was -0.0483 (inactive); in test [11] it was -0.0347 (inactive); in test [12], -0.0103 (inactive); in test [13], 0.0321 (inactive); in test [14], -0.0267 (inactive); in test [15], 0.0214 (inactive). Besides, the log fold change Tl+ flux is 0.0314 (inactive) in test [16], 0.0193 (inactive) in test [17], 0.0322 (inactive) in test [18] and 0.0429 (inactive) in [19].
In the case of `CC(C)NCC(O)c1ccc(NS(C)(=O)=O)cc1` (stereo unspecified), the fluorescence ratio in test [2] was 1.06 (inactive); in [5], 0.98 (inactive). The inhibition in test [3] is 1.19% (inactive); in [4], -3.95% (inactive). In addition, the mean signal in test [6] is 233 (inactive). In addition, the z-score was -0.308 (inactive) and -0.43 (inactive) and 0.386 (inactive) in test [8] (setting [20]); 0.759 and -0.504 and 0.277 in test [8] (setting [21]). The log fold change Tl+ flux in test [10] was 0.0283 (inactive); in test [11], -0.0363 (inactive); in test [12], 0.0277 (inactive); in test [13], 0.0134 (inactive); in test [14], -0.004 (inactive); in [15], -0.065 (inactive). The log fold change Tl+ flux in test [16] was -0.000905 (inactive); in test [17], -0.0581 (inactive); in test [18] it was 0.0206 (inactive); in [19] it was 0.0082 (inactive).
Regarding `CN(C)CCCC1(c2ccc(F)cc2)OCc2cc(C#N)ccc21` (stereo unspecified), the fluorescence ratio is 1.03 (inactive) and 1.01 (inactive) in [2]; 0.99 (inactive) and 1.03 (inactive) in [5]. Also, the inhibition in [3] is -5.94% (inactive) and -0.45% (inactive); in test [4] it was -1.64% (inactive) and 0.29% (inactive). Further, the mean signal in test [6] is 220 (inactive). For the same compound, the z-score was -0.338 (inactive) and 0.623 (inactive) and -0.34 (inactive) in test [8] (setting [20]); -0.153 and 0.348 and -0.881 in test [8] (setting [21]). In addition, the log fold change Tl+ flux in test [10] is 0.0263 (inactive) and 0.0749 (inactive); in [11], 0.0236 (inactive) and -0.0159 (inactive); in test [12], 0.0311 (inactive) and 0.0638 (inactive); in test [13] it was 0.0583 (inactive) and -0.00121 (inactive); in test [14], 0.0169 (inactive) and -0.0497 (inactive); in test [15], -0.0255 (inactive) and -0.00148 (inactive). For the same compound, the log fold change Tl+ flux in [16] was 0.0362 (inactive) and 0.0712 (inactive); in test [17], 0.0568 (inactive) and 0.0646 (inactive); in [18], 0.0241 (inactive) and 0.0131 (inactive); in test [19], 0.0494 (inactive) and 0.00231 (inactive).
